Measurements: PubChem BioAssay (EPA / NIEHS)
More than one record can exist for a structure, and the calls need not agree. The source made the active and inactive calls. Rule for the calls: active = hit-call score of the fitted dose curve at least 0.9, where 1 is the maximum; inactive = score below 0.9.

These compounds were tested on Interferon-gamma inducible Protein 10 (IP10), CXCL10 (gene 3627) (assay: BSK_hDFCGF_IP10: BioMAP Diversity Plus: hDFCGF Assay for Interferon-gamma inducible Protein 10 (IP10) Biomarker Activity (AID 2283053)). Settings: primary human foreskin fibroblasts; actives raise or lower the signal.
Method: BSK_hDFCGF is a cell-based, multiplexed-readout assay that uses foreskin fibroblast, a human skin primary cell, with measurements taken at 24 hours after chemical dosing in a 96-well plate.BSK_hDFCGF_IP10 is an assay component measured in the BSK_hDFCGF assay. It measures IP-10 antibody related to regulation of gene expression using ELISA technology.Data from the assay component BSK_hDFCGF_IP10 was analyzed into 1 assay endpoint. This assay endpoint, BSK_hDFCGF_IP10, was analyzed with bidirectional fitting relative to DMSO as the negative control and baseline of activity. Using a type of binding reporter, gain or loss-of-signal activity can be used to understand changes in the signaling as they relate to the gene CXCL10. Furthermore, this assay endpoint can be referred to as a primary readout, because this assay has produced multiple assay endpoints where this one serves a signaling function. To generalize the intended target to other relatable targets, this assay endpoint is annotated to the cytokine intended target family, where the subfamily is chemotactic factor.
The levels of cell surface (or secreted, indicated by the prefix "s") biomarker endpoints were measured by ELISA. Overt cytotoxicity to cells in confluent adherent cultures (all systems other than the BT system) was assessed by measuring total protein levels using sulforhodamine B (SRB) staining in parallel cultures at the time of biomarker measurements, indicated as SRB endpoints. For proliferation assays for adherent cell types, individual cell types are cultured at sub-confluence and relative cell numbers quantified by SRB staining at time points optimized for each system (48 h: 3C and CASM3C systems; 72 h: BT and HDF3CGF systems; 96 h: SAg system). SRB was performed by staining cells with 0.1% SRB after fixation with 10% TCA and reading wells at 560 nm.Viability and proliferation of PBMC (T cells) was quantified by Alamar Blue reduction for the SAg and BT systems. For PBMC viability (referred to as PBMC Cytotoxicity within the assay endpoint names), cells were plated (75,000/well in a 96-well plate) and then chemical samples added for 1 h before addition of activators, SEB and TSST-1 (20 ng/mL final concentration each). Cells were incubated for 90 h. Then, Alamar Blue (20 uL/well) (Invitrogen, Cat DAL1100) was added for 6 h, and the plates were read with a fluorescence microplate reader at 546/580 nm (excitation/emission). For PBMC proliferation, cells were plated and activated as above but incubated for only 16 h prior to addition of Alamar Blue. Plates were read after 6 h.
For `O=S(=O)(O)C(F)(F)C(F)(F)C(F)(F)C(F)(F)C(F)(F)C(F)(F)C(F)(F)C(F)(F)F`, the AC50 was 21.7 µM (active) [middle of 7 runs] and the outcome was “inactive”.
In the case of `CC(C)(C)C(O)C(Oc1ccc(Cl)cc1)n1cncn1` (stereo not given), the outcome is reported as “inactive”.
With `CN1CSC(=S)N(C)C1` the AC50 was 16 µM (active).
For `COP(=O)(OC)OC=C(Cl)Cl`, the outcome was “inactive”.
`O=[N+]([O-])c1c(Cl)c(Cl)c(Cl)c(Cl)c1Cl` was tested, and the AC50 was 38 µM (active).
In the case of `[2H]C1([2H])[n+]2ccccc2-c2cccc[n+]2C1([2H])[2H]`, the AC50 is reported as 5.27 µM (active).
`ClC1C(Cl)C(Cl)C(Cl)C(Cl)C1Cl` (stereo not given) was tested, and the outcome was “inactive” and the AC50 was 32.2 µM (active).
In the case of `CCCN(CCOc1c(Cl)cc(Cl)cc1Cl)C(=O)n1ccnc1`, the AC50 is reported as 30.7 µM (active).
In the case of `CCOc1nc(NC)nc(NC(=O)NS(=O)(=O)c2ccccc2C(=O)OC)n1`, the AC50 is reported as 26.5 µM (active).
With `CC(C)(C)C(O)/C(=C\c1ccc(Cl)cc1Cl)n1cncn1` (stereo not given) the AC50 was 36.5 µM (active).
`COP(=S)(OC)Oc1ccc([N+](=O)[O-])cc1` was tested, and the AC50 was 20.3 µM (active).
With `C#CCN1C(=O)COc2cc(F)c(N3C(=O)C4=C(CCCC4)C3=O)cc21` the outcome was “inactive”.
In the case of `CNC(=O)Oc1cccc(N=CN(C)C)c1`, the AC50 is reported as 15.2 µM (active).
With `CCOCN(C(=O)CCl)c1c(C)cccc1CC` the AC50 was 20 µM (active).
In the case of `CC1(C)C(C=C(Cl)Cl)C1C(=O)OC(C#N)c1ccc(F)c(Oc2ccccc2)c1` (stereo not given), the outcome is reported as “inactive”.
In the case of `CCOC1Oc2ccc(OS(C)(=O)=O)cc2C1(C)C` (stereo not given), the outcome is reported as “inactive”.
`CCC(C)(NC(=O)c1cc(Cl)c(C)c(Cl)c1)C(=O)CCl` (stereo not given) was tested, and the AC50 was 5.56 µM (active).
`C[C@H]1[C@H](c2ccc(Cl)cc2)SC(=O)N1C(=O)NC1CCCCC1` was tested, and the AC50 was 20 µM (active).
With `O=S1OCC2C(CO1)C1(Cl)C(Cl)=C(Cl)C2(Cl)C1(Cl)Cl` (stereo not given) the AC50 was 29.5 µM (active).
For `CCN(CC)C(=O)SCc1ccc(Cl)cc1`, the outcome was “inactive”.
`COP(=S)(OC)Oc1ccc(SC)c(C)c1` was tested, and the outcome was “inactive”.
With `Cc1[nH]c(=O)n(C(C)(C)C)c(=O)c1Cl` the outcome was “inactive”.
With `CC(C)OC(=O)Nc1cccc(Cl)c1` the outcome was “inactive”.
With `COC(=O)c1ccccc1S(=O)(=O)NC(=O)Nc1nc(C)nc(OC)n1` the outcome was “inactive”.
With `N#CN` the outcome was “inactive”.
With `CCC(C)Nc1c([N+](=O)[O-])cc(C(C)(C)C)cc1[N+](=O)[O-]` (stereo not given) the AC50 was 15.3 µM (active).
In the case of `O=C(Nc1ccccc1)Nc1cnns1`, the outcome is reported as “inactive”.
In the case of `CNC(=O)Oc1ccccc1OC(C)C`, the outcome is reported as “inactive”.
For `CCS(=O)(=O)c1cccnc1S(=O)(=O)NC(=O)Nc1nc(OC)cc(OC)n1`, the outcome was “inactive”.
In the case of `O=C(O)CCCOc1ccc(Cl)cc1Cl`, the outcome is reported as “inactive”.
In the case of `CCCN(CCC)c1c([N+](=O)[O-])cc(C(F)(F)F)cc1[N+](=O)[O-]`, the AC50 is reported as 15.2 µM (active).
With `O=C(O)COc1ccc(Cl)cc1Cl` the outcome was “inactive”.
With `COc1cc(OC)nc(NC(=O)NS(=O)(=O)c2cc(NC=O)ccc2C(=O)N(C)C)n1` the outcome was “inactive”.
With `CNC(=O)CSP(=S)(OC)OC` the outcome was “inactive”.
In the case of `COc1nn(CSP(=S)(OC)OC)c(=O)s1`, the AC50 is reported as 20 µM (active).
With `O=[N+]([O-])/N=C1\NCCN1Cc1ccc(Cl)nc1` the outcome was “inactive”.
In the case of `O=C(NC(=O)c1c(F)cccc1F)Nc1ccc(OC(F)(F)C(F)OC(F)(F)F)c(Cl)c1` (stereo not given), the outcome is reported as “inactive”.
In the case of `Oc1cc(Cl)ccc1Oc1ccc(Cl)cc1Cl`, the AC50 is reported as 15.4 µM (active) [middle of 4 runs].
